Measured values from PubChem BioAssay (EPA / NIEHS).
Inconclusive results are not listed. Active and inactive are the calls of the source. Rule for the calls, unless noted: active = hit-call score of the fitted dose curve at least 0.9, where 1 is the maximum; inactive = score below 0.9.

Assays:
[1] = read-out: E-selectin (Homo sapiens) (UniProt P16581); experiment: BSK_3C_Eselectin: BioMAP Diversity Plus: 3C Assay for Eselectin Biomarker Activity (AID 2283015); settings: primary human endothelial cells (HUVEC); actives raise or lower the signal
Procedure, shortened: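 Primary human umbilical vein endothelial cells (3C system) were dosed with chemical and cell-surface E-selectin measured by ELISA 24 h later. Bidirectional curve fitting used DMSO as negative control and baseline.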

[2] = read-out: Interleukin-1 alpha (IL1a), IL1A (gene 3552); experiment: BSK_BE3C_IL1a: BioMAP Diversity Plus: BE3C Assay for Interleukin-1 alpha (IL1a) Biomarker Activity (AID 2283016); settings: primary human bronchial epithelial cells; actives raise or lower the signal
Procedure, shortened: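 Human primary bronchial epithelial cells (BE3C system) were dosed with compound and IL-1a measured by ELISA 24 h later. Activity was fitted bidirectionally against DMSO baseline; cytotoxicity was tracked in parallel cultures by SRB total-protein staining.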

[3] = read-out: Monocyte Chemoattractant Protein-1 (MCP1), CCL2 (gene 6347); experiment: BSK_3C_MCP1: BioMAP Diversity Plus: 3C Assay for Monocyte Chemoattractant Protein-1 (MCP1) Biomarker Activity (AID 2283017); settings: primary human endothelial cells (HUVEC); actives raise or lower the signal
Procedure, shortened: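 Primary human umbilical vein endothelial cells (3C system) were exposed to test chemical for 24 h, after which MCP-1 was quantified by ELISA. Activity was fitted bidirectionally against DMSO as negative control and baseline.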

[4] = read-out: Monocyte Chemoattractant Protein-1 (MCP1), CCL2 (gene 6347); experiment: BSK_4H_MCP1: BioMAP Diversity Plus: 4H Assay for Monocyte Chemoattractant Protein-1 (MCP1) Biomarker Activity (AID 2283018); settings: primary human endothelial cells (HUVEC); actives raise or lower the signal
Procedure, shortened: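 Human umbilical vein endothelial cells (4H system) dosed with chemical; MCP-1 measured by ELISA 24 h after dosing. Bidirectional curve fitting against DMSO negative control as baseline; parallel SRB total-protein staining tracks overt cytotoxicity.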

[5] = read-out: Human Leukocyte Antigen - DR isotype (HLADR), HLA-DRA (gene 3122); experiment: BSK_3C_HLADR: BioMAP Diversity Plus: 3C Assay for Human Leukocyte Antigen - DR isotype (HLADR) Biomarker Activity (AID 2283019); settings: primary human endothelial cells (HUVEC); actives raise or lower the signal
Procedure, shortened: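 Primary human umbilical vein endothelial cells (3C system) were dosed with compound and cell-surface HLA-DR was quantified by ELISA at 24 h. Activity was fitted bidirectionally against DMSO as negative control and baseline.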

[6] = read-out: Interleukin-8 (IL8), CXCL8 (gene 3576); experiment: BSK_3C_IL8: BioMAP Diversity Plus: 3C Assay for Interleukin-8 (IL8) Biomarker Activity (AID 2283020); settings: primary human endothelial cells (HUVEC); actives raise or lower the signal
Procedure, shortened: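 Primary human umbilical vein endothelial cells (3C system) were exposed to test chemical for 24 h, then IL-8 was quantified by ELISA. Responses were fitted bidirectionally against DMSO vehicle as baseline.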

[7] = read-out: Monokine induced gamma interferon (MIG), CXCL9 (gene 4283); experiment: BSK_3C_MIG: BioMAP Diversity Plus: 3C Assay for Monokine induced gamma interferon (MIG) Biomarker Activity (AID 2283021); settings: primary human endothelial cells (HUVEC); actives raise or lower the signal;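 for AC50: MIG protein level measured by immunoassay in the treated endothelial cultures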
Procedure, shortened: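 Primary human umbilical vein endothelial cells in the 3C system were exposed to chemical for 24 h, after which MIG was quantified by ELISA. Activity was fitted bidirectionally against DMSO as negative control and baseline.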

[8] = target: human Vitamin D Receptor (VDR), VDR (gene 7421) (UniProt P11473); experiment: ATG_VDR_TRANS: Attagene TRANS-FACTORIAL HepG2 Assay for human Vitamin D Receptor (VDR) (AID 2283022; active = hit-call score of the fitted dose curve at least 0.9, where 1 is the maximum)
human Vitamin D Receptor (VDR), VDR (gene 7421), sequence (P11473 whole entry, looked up, the tested form may be a part): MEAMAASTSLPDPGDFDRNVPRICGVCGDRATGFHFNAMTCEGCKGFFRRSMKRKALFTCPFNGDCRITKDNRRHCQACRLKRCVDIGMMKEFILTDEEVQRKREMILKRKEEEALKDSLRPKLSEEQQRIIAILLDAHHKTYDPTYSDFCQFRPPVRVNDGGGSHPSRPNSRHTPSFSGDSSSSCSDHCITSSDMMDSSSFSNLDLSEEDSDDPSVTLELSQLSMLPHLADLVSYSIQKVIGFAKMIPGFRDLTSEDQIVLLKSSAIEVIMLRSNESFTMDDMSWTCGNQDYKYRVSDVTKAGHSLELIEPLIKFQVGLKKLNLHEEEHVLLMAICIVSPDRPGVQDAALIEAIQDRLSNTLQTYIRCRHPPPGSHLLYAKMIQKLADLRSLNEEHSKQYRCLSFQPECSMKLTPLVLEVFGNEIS
Procedure, shortened: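 HepG2 cells were transiently transfected with multiple GAL4-UAS reporter units, so signal reflects exogenous chimeric receptor-Gal4 activity. After 24 h compound exposure, reporter mRNA was measured by RT-PCR, fluorescent labelling and capillary electrophoresis, fitted for gain of signal versus DMSO.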

[9] = BSK_3C_SRB: Viability Assessment in the BioMAP Diversity Plus: 3C Assay (AID 2283023); settings: primary human endothelial cells (HUVEC);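 note: fitted both ways against DMSO so a hit may be signal rise or drop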
Procedure, shortened: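 Primary human umbilical vein endothelial cells in the 3C system were read 24 h after compound dosing. Total protein was stained with 0.1% sulforhodamine B after 10% TCA fixation and read at 560 nm, with bidirectional fitting against DMSO as baseline.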

[10] = read-out: Matrix Metallopeptidase 1 (MMP1), MMP1 (gene 4312); experiment: BSK_BE3C_MMP1: BioMAP Diversity Plus: BE3C Assay for Matrix Metallopeptidase 1 (MMP1) Biomarker Activity (AID 2283024); settings: primary human bronchial epithelial cells; actives raise or lower the signal
Procedure, shortened: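 Primary human bronchial epithelial cells were dosed with test chemicals, and MMP1 levels were measured by ELISA 24 h later. Data were fitted bidirectionally against DMSO as the negative control and activity baseline.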

Measured: AC50

E-selectin (Homo sapiens), sequence (P16581 whole entry, looked up): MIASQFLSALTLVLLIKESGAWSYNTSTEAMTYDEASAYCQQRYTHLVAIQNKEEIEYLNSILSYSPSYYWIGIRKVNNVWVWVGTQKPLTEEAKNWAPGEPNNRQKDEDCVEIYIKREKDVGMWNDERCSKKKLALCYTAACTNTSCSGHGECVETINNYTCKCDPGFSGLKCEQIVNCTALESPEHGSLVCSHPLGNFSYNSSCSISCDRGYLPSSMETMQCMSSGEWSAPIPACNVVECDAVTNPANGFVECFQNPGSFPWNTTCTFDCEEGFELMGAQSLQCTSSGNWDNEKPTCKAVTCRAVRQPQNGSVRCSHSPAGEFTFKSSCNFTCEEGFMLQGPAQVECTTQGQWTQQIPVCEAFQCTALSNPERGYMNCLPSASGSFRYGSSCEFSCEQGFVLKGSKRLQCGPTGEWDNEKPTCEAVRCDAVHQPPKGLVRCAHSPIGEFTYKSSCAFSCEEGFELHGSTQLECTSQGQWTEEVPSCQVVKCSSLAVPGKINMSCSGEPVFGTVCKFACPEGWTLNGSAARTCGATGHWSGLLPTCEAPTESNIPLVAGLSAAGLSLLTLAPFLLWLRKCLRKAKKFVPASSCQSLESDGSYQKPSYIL

O=S(=O)(c1ccc(Cl)cc1)c1cc(Cl)c(Cl)cc1Cl
active: [3] 20 µM | [5] 5.27 µM | [6] 3.97 µM | [9] 5.42 µM
inactive: all other assays above

CC(C)O.CC(C)O.OCCN(CCO)CCO.OCCN(CCO)CCO.[Ti]
not listed: [3] | [8]
inactive: all other assays above

CCOP(=O)(OCC)OC(=CCl)c1ccc(Cl)cc1Cl
inactive: [2] | [7] | [10]
active: [1] 29.2 µM | [4] 20 µM | [5] 32.7 µM | [6] 3.97 µM | [9] 29 µM

O=C(O)C1(c2ccc3c(c2)OC[C@H](Cc2ccc(-c4ccccc4)cc2)[C@H]3O)CCCC1
active: [1] 24.9 µM | [2] 15.3 µM | [4] 20 µM | [5] 20 µM | [6] 29.9 µM | [7] 35.7 µM | [9] 28 µM | [10] 31.7 µM

CCCCCCCCCCCCc1cccc(S(=O)(=O)O)c1
active: [2] 27.2 µM | [10] 28.8 µM
not listed: [3] | [8]
inactive: all other assays above

CC(C)(COCC1CO1)COCC1CO1 (centres undefined)
active: [5] 20 µM
not listed: [3] | [8]
inactive: all other assays above

ClCCCCl
inactive: [8]

CCOC(=O)CCN(SN(C)C(=O)Oc1cccc2c1OC(C)(C)C2)C(C)C
active: [1] 20 µM | [4] 31.6 µM | [5] 14.2 µM | [6] 3.97 µM
inactive: [2] | [7] | [9] | [10]

Cc1ccc2nc3sc(=O)sc3nc2c1
active: [1] 8.99 µM | [4] 5 µM | [5] 5.97 µM | [6] 5 µM | [7] 8.57 µM | [9] 6.71 µM
inactive: [2] | [10]

Oc1c(Br)cc(Br)cc1Br
active: [1] 27.2 µM | [5] 34.3 µM | [9] 35.5 µM
not listed: [3] | [8]
inactive: all other assays above

Cc1cc(C)cc(C)c1
not listed: [3] | [8]
inactive: all other assays above

O=C(O)COc1cc(Cl)c(Cl)cc1Cl
not listed: [3] | [8]
inactive: all other assays above

Cc1cccc(OP(=O)(Oc2cccc(C)c2)Oc2cccc(C)c2)c1
active: [2] 0.78 µM
not listed: [3] | [8]
inactive: all other assays above
